Source: the supplement of paper PMC10646978
± gives the standard deviation.

Columns and labels:
Details in all cases: modulator concentration 10 µM
[1] = tested on: RAW-Dual (murine macrophage reporter line); experiment: NF-kB reporter (SEAP) activity fold change vs agonist alone; higher = enhanced NF-kB activity
Procedure, shortened: (§1)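 Compound reached 10 μM final in each well by pin transfer, onto RAW-Dual murine macrophage reporter cells seeded at 50 000 per well in 384-well plates. After 1 hour at 37 °C, the cells were stimulated overnight with a PRR agonist. SEAP in the supernatant was read with QUANTI-Blue at 620 nm absorbance for NF-κB, and Lucia luciferase was read with QUANTI-Luc luminescence for IRF. Each signal was turned into fold change against the mean agonist-only control on the same plate, and two replicate plates were averaged with propagated errors.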

[2] = tested on: RAW-Dual (murine macrophage reporter line); experiment: IRF reporter (Lucia luciferase) activity fold change vs agonist alone; higher = enhanced IRF activity
Procedure, shortened: as §1

[3] = tested on: RAW-Dual (murine macrophage reporter line); experiment: viability score (confluency relative to resting cells, overnight) (fraction); higher = more viable, active = viable (0.7 or more)
Procedure, shortened: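 Compound was added at a final 10 μM to RAW-Dual macrophages in 384-well plates and left overnight. Confluency was imaged with IncuCyte, and two masks were generated in IncuCyte software over all imaged wells. Each viability score is confluency relative to resting cells, and a compound met the cutoff only when both masks were above 70% of resting cells.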

[4] = agonist: CpG ODN 1826 0.5 ug/mL

Structure (SMILES)	NF-kB reporter [1, 4]	NF-kB reporter ([1]; agonist: LPS 0.1 ug/mL)	NF-kB reporter ([1]; agonist: MPLA […])	IRF reporter ([2]; agonist: 3'3'-cGAMP 10 ug/mL)	IRF reporter ([2]; agonist: LPS 0.1 ug/mL)	IRF reporter ([2]; agonist: MPLA […])	viability score [3]
COc1ccc(CC(=O)Nc2ccc(C)c(N3CCCCC3=O)c2)cc1OC	1.42 ± 0.34	1.18 ± 0.09	1.06 ± 0.071	0.937 ± 0.059	0.98 ± 0.14	1.06 ± 0.12	1 (active)
O=C(C=Cc1ccco1)Nc1ccc(C(=O)O)cc1NC(=O)C=Cc1ccco1	0.691 ± 0.069	1.11 ± 0.061	0.932 ± 0.056	0.884 ± 0.028	1.27 ± 0.19	0.976 ± 0.27	1.02 (active)
CCc1c(C)c2ccc(OCC(C)=O)c(C)c2oc1=O	0.936 ± 0.21	0.984 ± 0.098	0.938 ± 0.098	0.942 ± 0.068	1.27 ± 0.3	1.2 ± 0.13	0.991 (active)
CCCCOC(=O)C1=C(C)NC2=C(C(=O)CCC2)C1c1cccc(C(F)(F)F)c1 (stereo unspecified)	0.981 ± 0.1	1.01 ± 0.057	0.939 ± 0.058	0.993 ± 0.025	1.56 ± 0.28	1.15 ± 0.17	1.01 (active)
C#CC1(O)CCC2C3CCC4=Cc5oncc5CC4(C)C3CCC21C (stereo unspecified)	1.26 ± 0.31	1.27 ± 0.094	1.2 ± 0.082	0.787 ± 0.046	1.35 ± 0.2	1.56 ± 0.15	0.958 (active)
CCOc1ccc2nc(NC(=O)c3ccc(Br)cc3F)sc2c1	1.15 ± 0.095	1.1 ± 0.098	1 ± 0.041	0.873 ± 0.071	1.05 ± 0.067	0.946 ± 0.15	0.994 (active)
NS(=O)(=O)c1ccc2c(c1)C1C=CCC1C(C(=O)O)N2 (stereo unspecified)	0.586 ± 0.049	0.992 ± 0.15	1.01 ± 0.075	0.8 ± 0.043	0.931 ± 0.055	1.01 ± 0.089	0.997 (active)
Nc1nc(N)nc(-c2cc(Cl)ccc2Cl)n1	0.906 ± 0.22	1 ± 0.052	1.05 ± 0.093	0.946 ± 0.052	1.18 ± 0.32	1.08 ± 0.17	0.986 (active)
COC(C)(CNC(=O)CSc1ccc(F)cc1)c1cccc(Cl)c1 (stereo unspecified)	1.11 ± 0.4	1.07 ± 0.11	1.01 ± 0.074	0.973 ± 0.082	0.992 ± 0.13	1.12 ± 0.32	0.987 (active)
COc1ccc(NC(=O)CN(c2ccc(F)cc2)S(C)(=O)=O)c(OC)c1	0.872 ± 0.073	0.896 ± 0.067	1.05 ± 0.099	0.921 ± 0.042	1.23 ± 0.089	1.35 ± 0.14	0.999 (active)
COc1ccc(Cl)cc1NS(=O)(=O)c1c(C)cc(C)cc1C	0.993 ± 0.14	0.937 ± 0.062	1.46 ± 0.12	1.24 ± 0.11	1.16 ± 0.11	1.04 ± 0.12	0.982 (active)
O=C(CCC1CCCC1)Nc1cccc(Cl)c1	0.771 ± 0.061	0.906 ± 0.1	1.15 ± 0.1	0.943 ± 0.046	1.63 ± 0.11	1.87 ± 0.16	1 (active)
O=C(CC12CC3CC(CC(C3)C1)C2)N1CCCCC1	0.863 ± 0.064	0.99 ± 0.11	0.949 ± 0.056	1.1 ± 0.037	1.53 ± 0.1	1.23 ± 0.15	0.911 (active)
COc1ccccc1N1CCN(CCCNc2cc(=O)n(C)c(=O)n2C)CC1.Cl	1.2 ± 0.3	1.08 ± 0.34	0.954 ± 0.085	0.959 ± 0.029	1.21 ± 0.4	1.12 ± 0.092	0.996 (active)
Cc1nnc(NC(=O)c2ccccc2C(=O)O)s1	0.982 ± 0.13	0.969 ± 0.063	0.983 ± 0.051	1.11 ± 0.28	1.01 ± 0.055	1.04 ± 0.085	0.998 (active)
O=C(Nc1nc2ccccc2n1CCN1CCOCC1)C1CCCCC1	1.03 ± 0.1	1 ± 0.088	0.933 ± 0.068	1.03 ± 0.039	1.55 ± 0.27	1.07 ± 0.12	1.02 (active)
O=C(Nc1ccc(-c2cn3ccsc3n2)cc1)NC1CCCCC1	2.23 ± 0.14	1.16 ± 0.12	1.59 ± 0.11	0.5 ± 0.032	0.923 ± 0.086	1.22 ± 0.18	0.826 (active)
Br.Cc1nc(C)c(-c2csc(Nc3cccc(C(=O)O)c3)n2)s1	0.754 ± 0.067	0.883 ± 0.082	1.08 ± 0.11	0.882 ± 0.048	1.36 ± 0.087	1.56 ± 0.13	1 (active)
